# Bioassay records (PubChem)
# Pf growth 48h: Primary qHTS for delayed death inhibitors of the malarial parasite plastid, 48 hour incubation. P. falciparum luciferase growth in erythrocytes, 48 h. Potency, µM (highest dose often 28.7 µM), for inactives: at the top dose activity change, negative = inhibition, usual class: inhibitors. 310,000 tested, 5.9% active. AID 504832, 2011; also: potency is read from the fitted curve at half-maximal effect; % is scaled to controls: 0 for no effect and ±100 for the full control effect
#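 Luciferase-expressing P. falciparum in infected erythrocytes (2% hematocrit, 0.1% parasitemia final) in RPMI 1640/0.5% Albumax were exposed to compound for 48 hours at 37 C, 5% CO2; growth read as luminescence.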
# Pf growth 96h: Primary qHTS for delayed death inhibitors of the malarial parasite plastid, 96 hour incubation; P. falciparum luciferase reporter growth, 96 h; Potency, µM (highest dose often 28.7 µM), inactives show at the top dose activity change, negative = inhibition, most hits filed as inhibitors; 320,000 tested, 6.9% active; AID 504834, 2011; also: potency is read from the fitted curve at half-maximal effect; % is scaled to controls: 0 for no effect and ±100 for the full control effect
#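 Two parasite generations (96 h, 37 C, 5% CO2) of compound exposure in infected erythrocytes (0.05% parasitemia, 2% hematocrit). Luciferase-reporter P. falciparum; decreased luminescence indicates inhibited growth, aimed at apicoplast-acting delayed death.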
# Cycloheximide cs: Cycloheximide Counterscreen for Small Molecule Inhibitors of Shiga Toxin; cell reporter, cycloheximide protein synthesis inhibition counterscreen; max response, %; 300,000 tested, 12% active; AID 2314, 2010; in the data active = max response mostly above about 13%, no sharp cut-off; inactive = mostly below about 14%; also: read at 38.3 µM for the half of the compounds with a filed dose; 0% is about no effect
# Shiga inhibitor: A qHTS for Small Molecule Inhibitors of Shiga Toxin. Vero cells, Shiga toxin protein synthesis inhibition reporter. inhibition, % at 38.7 µM. 290,000 tested, 9.2% active. AID 2315, 2010; in the data active = inhibition mostly above about 28%, no sharp cut-off; inactive = mostly below about 43%; also: 0% is about no effect
# HCMV inh: qHTS Assay for inhibitors of the human cytomegalovirus (HCMV); HFF cells, HCMV-luciferase reporter, 72 h; hits give low values; activity change, negative = inhibition, % at 57.5 µM; 410,000 tested, 4.5% active; AID 1259415, 2018; in the data active = activity change below about -60%; inconclusive = no clear call, values can overlap the other calls; inactive = above about -39%; also: % is scaled to controls: 0 for no effect and ±100 for the full control effect
#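 HFF cells seeded 16 h at 37C, treated with compounds, infected with luciferase-reporter HCMV at MOI 1 PFU/cell; luciferase read at 72 h post infection, normalized to buffer-only and Salinomycin controls.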
# An asterisk follows results filed as active; u = inconclusive; x = no result given; [ ] = dose if it differs, or a comment. A selection: hits, their analogues and other compounds. The true share with any hit is near 20%. Unless noted, calls follow the shape of the dose curve; as a rule, active = well fitted inhibition curve with a large enough effect; inconclusive = small, poorly fitted or top-dose-only effect, or another doubt; inactive = no such curve, though single readings can be large or run the other way.
SMILES,Pf growth 48h,Pf growth 96h,Cycloheximide cs,Shiga inhibitor,HCMV inh
Cc1ccc(CN2CCCn3nc(C(=O)NCc4cc(C)ccc4C)cc3C2=O)cc1,x,x,x,x,-10.7
COC(=O)C1=C(c2ccc(Cl)c(C(F)(F)F)c2)C[C@@H]2CC[C@H]1N2C(=O)N1CCCC1,11.7µM*,u,x,x,-27.8
Cc1cc(S(=O)(=O)NCC(C)C)ccc1OCC(=O)NCc1ccccn1,2.4%,x,-0.5,-12.3,-1.9
CCCCCNC(=O)N[C@H](C(=O)O)C(C)C,-9.1%,5.4%,-3.9,8.5,-4.8
NNc1cc(C(=O)O)ccc1Cl,9.2%,2.6%,-1.4,11.6,-24.2
CCOCCc1nnc(NC(=O)CS(=O)(=O)c2ccc(C)cc2)s1,-0.2%,0.233µM*,-2.9,-11.0,21.3
Cc1cccc(NC(=S)NCc2ccccc2Cl)c1C,u,u,8.8,-11.4,90.6
Cc1c(Cl)cccc1NC(=S)NCCc1ccc(Cl)cc1,u,u,23.9,48.3,-86.2*
CC(C)c1ccc(C(=O)Nc2ccc(N3CCOCC3)cc2)cc1,u,-17.0%,7.9,14.7,-66.0*
Cc1sc2ncnc(N3CCC(C(=O)N(C)CC(=O)Nc4cccc(F)c4)CC3)c2c1C,x,x,x,x,-87.7*
Cc1ccccc1OCC(=O)OCC(=O)c1ccc(OCc2ccccc2)cc1,123.2%,-12.8%,59.5*,80.8*,24.1
CCOc1ccccc1NC(=O)COc1coc(CN2CCCc3ccccc32)cc1=O,13.1µM*,u,x,x,-5.3
COc1ccc2c(CCNC(N)=S)c[nH]c2c1,128.7%,5.0%,9.7,3.4,-25.4
Cc1ccc(C2N(C)C(=O)c3ccccc3N2C)cc1 (configuration not stated),-1.6%,68.5%,6.0,-11.4,7.9
CC(=O)Nc1nonc1NC(=O)CSC1=NCCS1,-4.4%,0.1%,12.3,1.0,6.7
Cc1ccc2c(c1)C1CN(C)CCC1N2C(=O)Cc1cccs1 (configuration not stated),u,0.928µM*,-2.7,-5.5,-14.6
CCCc1nnc(NC(=O)CCC(=O)N2CCN(Cc3ccccc3)CC2)s1,7.9%,u,-5.5,-2.5,-21.5
Cc1c(Cl)cccc1NC(=S)NCc1ccccc1,x,x,x,x,-78.2*
CC(C)(C)C(=O)NC(=S)Nc1cccc(C(=O)O)c1,213.3%,32.7%[5.75 µM],45.3*,83.9*,-3.5
O=C(CCc1cn(Cc2ccc(F)cc2)c2ccccc12)NCCc1ccc(Cl)cc1,x,x,x,x,93.3
COC(=O)[C@H]1C[C@@]2(O)CN(S(=O)(=O)c3ccc(C)cc3)C[C@@]2(OC(=O)Nc2c(C)noc2C)C[C@H]1C(=O)OC,x,x,x,x,-15.2
COC(=O)c1ccc(NC(=O)CN2C(=O)c3cccc4cccc2c34)cc1,x,x,x,x,16.3
CN(C)CCCNc1nc2sc3c(c2c(=O)n1CCc1ccccc1)CCCCC3,6.57µM*,4.15µM*,1.7,-9.7,u
S=C(NCCC(c1ccccc1)c1ccccc1)Nc1ccccc1Cl,u,4.65µM*,-2.2,-8.0,-21.1
COc1ccc(CCNCCN2CCOCC2)cc1,12.2%,0.0%,-0.9,-0.4,-18.7
SMILES,Pf growth 48h,Pf growth 96h,Cycloheximide cs,Shiga inhibitor,HCMV inh
Cc1ccc(S(=O)(=O)N[C@H](C(=O)N2CCC(C(=O)N[C@H](C(=O)O)c3ccccc3)CC2)C(C)C)cc1,31.6%,33.6%,-4.8,0.6,12.5
Cc1ccccc1OCC(=O)NCc1ccccc1,20.2%,3.7µM*,19.1,33.5,32.5
CCn1c(SCC(=O)c2ccccc2)nc2sc3c(c2c1=O)CCN(C)C3,u,2.94µM*,12.0*,69.9*,-33.9
CC1(C)Cc2c(sc3nc(SCC(=O)O)nc(N)c23)CO1,13.0%,38.3%,-3.6,24.2,19.9
N/C(=N\OC(=O)c1ccc(Cl)cc1Cl)c1ccncc1,3.6%,148.0%,30.0*,82.2*,50.2
O=C(NC(=S)Nc1ccc(N2CCOCC2)cc1)c1ccc2c(c1)OCCO2,17.1%,26.7%,41.6*,60.8*,-84.7*
Cc1ccccc1OCC(=O)OCC(=O)Nc1ccc(Cl)cn1,40.6%,40.1%,x,x,0.0
Cc1c(C(=O)OCC(=O)N(C)C2CCS(=O)(=O)C2)oc2ccc(Br)cc12 (configuration not stated),18.5%,39.7%,-2.5,10.9,-31.9
Cc1ccccc1OCC(=O)NNC(=O)CCc1ccccc1,0.0%,u,-3.6,3.0,-17.7
CCOC(=O)c1ccccc1NC(=O)CSc1nnnn1C,u,u,3.9,-3.1,-17.6
O=C(NC(=S)Nc1ccc(F)cc1)c1ccc2c(c1)OCCO2,131.6%,u,70.5*,101.5*,-34.3
CN(C)/C(=N\S(=O)(=O)c1ccccc1)c1ccccc1,24.8%,0.1%,-6.7,-7.6,-38.3
COC(=O)NCC(C)OC(=O)Nc1ccc(Cl)cc1 (configuration not stated),-20.4%,u,11.0,54.9*,24.2
Cc1ccccc1NC(=S)NC(=O)COc1ccccc1C,13.2%,20.1%,27.5*,-13.7,-10.6
Cc1ccc(NC(=O)OC(C)CNC(=O)Oc2cccc(C)c2)cc1 (configuration not stated),84.6%,u,38.1*,73.9*,39.9
Cn1ccc2c(OCC(=O)NCc3ccc(F)cc3)cccc2c1=O,x,x,x,x,15.2
COc1cc(NC(=O)CSc2ncnc3sc4c(c23)CCC(C)C4)c(C(=O)O)cc1OC (configuration not stated),23.1%,u,8.7,12.2,-4.9
O=c1c2c(ncn2C2CCCC2)n(Cc2ccccc2)c(=O)n1CCOc1ccccc1,16.5µM*,u,6.1,15.9,19.0
Cc1c(Cl)cccc1NC(=S)NCCc1ccc(S(N)(=O)=O)cc1,-13.2%,10.4µM*,-3.9,-9.7,-79.5*
Cc1ccccc1OCC(=O)Nc1cccc(Cl)c1C,35.1%,-98.4%,7.9,8.8,6.4
CSc1ccccc1NC(=O)Nc1cccc2ccccc12,-4.1%,0.6%,8.7,-6.1,10.6
CC(C)(C)c1ccc(C(=O)NC(=S)Nc2ccc(N3CCOCC3)cc2)cc1,u,11.7µM*,-1.3,-3.5,-18.8
O=C(NCc1cccnc1)c1ccccc1NS(=O)(=O)c1ccc(F)cc1F,-3.1%,4.5%,-0.8,-6.3,-30.6
COc1ccccc1C(=O)O/N=C(\c1ccccc1)c1ccncc1,4.0%,u,-0.1,5.2,36.5
O=C(O)c1ccc(Cn2nnc3sc4c(c3c2=O)CCCC4)cc1,57.9%,-10.1%,41.3*,166.6*,-8.2
N/C(=N\OC(=O)c1cc(Cl)ccc1Cl)c1ccncc1,u,u,26.9*,74.2*,111.6
Cc1sc2ncnc(N3CCC(C(=O)N(C)CC(=O)Nc4ccc(Cl)c(C(F)(F)F)c4)CC3)c2c1C,9.28µM*,u,x,x,u
